According to the supplement of paper PMC6555819:

The sequences below were run on LXRb:RXRa (NR concentration 270 nM, RXRa partner concentration 90 nM) (assay: PBM binding z-score (relative to random genomic background probes); higher = stronger binding; sequences stand for … in GC…GCGATTGACAGCGTAGAATGAAGG).
Summary of the method: (§1)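 Binding z-scores were set against random background probes. The data came from custom Agilent 4×180K protein-binding microarrays carrying double-stranded probes with 34-nt variable regions, incubated 1 h with ligand-free nuclear receptor dimers. Partner-specific antibodies detected binding, and scanned fluorescence was regression-normalized.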
Work on ACGGACAGGTGAGTGAAGGTAACTCAGCTGGACG yielded a PBM binding z-score of -0.294. For ATCTCTAGGTAACCAAGTTCAGTGGATGCCGAAC, the PBM binding z-score was 0.38. For CCTAGCAGGCCAATCTGGGGCACTCAAGGCTTGA, the PBM binding z-score was -0.768. CGTCCAAGGACAAAGGTCAGTGAAGAGATGACGG gave a PBM binding z-score of 2.85. GATACAGGGTCAAGGCTAGAGTACGCGTATTGAT showed a PBM binding z-score of 3.78. Sequence AATACAGGGTCTTCGTAGGCCAGAGTACGCACAG has a PBM binding z-score of -0.205. For CCTACTGGGCCAAGGTCATGGATCAGTCAAAGCA, the PBM binding z-score was 3.01. In the case of GGAACGCGGGCAAAGTTGATAGCATCTGTCGACG, the PBM binding z-score was -0.893. ACTATTAGTTGAGACGATGGCAACCGATAGGTTG showed a PBM binding z-score of -0.527. Sequence CAGCCTATGTCAGGGCCAGTATAGGAGGAACGTT has a PBM binding z-score of -0.524. CCGACTGGGGCTAGGTTACCATAACGCACAGCCA showed a PBM binding z-score of -0.184. CGAACTAGGTCATTGACAGGACTGTGAATAGTAA showed a PBM binding z-score of 1.81. CGAACGAGGGCCTGAGTTGATAGCAAATGCCGAT gave a PBM binding z-score of -0.612. GCTAGTAGGCCATTTGGGTCACTCAATGACGGGC was tested, and the PBM binding z-score was -0.044. GCTGCTAGGTGAGGTTGGTCAGCTAACGGGTACG gave a PBM binding z-score of -0.672. ATACCAGGGTGATCGTGAGGTCGTTGATACTAAC showed a PBM binding z-score of 1.5. GCTAGCAGGCCATTTGGGTGACTCAATGACGGGC gave a PBM binding z-score of -1.05. GCTGCTAGGTCAGGTTGGTCAGCAAACGGGTACG showed a PBM binding z-score of 0.519.

Each sequence was assayed on LXRb homodimer (NR concentration 270 nM) in the same assay as above.
Summary of the method: as §1
Sequence CCTAGTTGGTCAGCAGGTCACACACCGGATATGA has a PBM binding z-score of 0.372. For AGTCAAAGTTCAGGAGGAGGTAACGTAAAGCACG, the PBM binding z-score was 0.773. With CCAGACAGGTGAGAAGTTAACTCAGCCTCGATTA the PBM binding z-score was -0.306. Work on TCGAGTAGGTTAGTCGGGGCATTAAGCCAACATA yielded a PBM binding z-score of -0.774. For CCTTCTGGGCCACGAAAGGTCATTGATTCAGTGA, the PBM binding z-score was 0.628. For TGTCAAAGTTCAAAGGTAACGTTAGTATCCACAC, the PBM binding z-score was 1.95. For GCGAGTTGGTCAGTAAAAGGTCACACACCGGTCG, the PBM binding z-score was 0.343. ATATGTAGGTTAAGGGACATTCAGGTTGGTTCGC was tested, and the PBM binding z-score was 0.703. With CCTATTAGTTGGCCATAAGGGCAACCGAAGCTCG the PBM binding z-score was -0.0843. With GCTGCTAGGTCAAATGATGGTCAGCTAAAGCTCG the PBM binding z-score was 0.557. GCAGACAGGTGAAACGCAGGTCACTCAGGGTGGC was tested, and the PBM binding z-score was -0.88. With TCTATTAGTTGATTAGGACAACCGAAACAGCGGA the PBM binding z-score was 1.17. ACTATTAGTTGACTCAGGGCAACCGATACGACGC was tested, and the PBM binding z-score was 0.862. For ATCTCTACGTAAAGATAGTTCAGTGAATGCAAAT, the PBM binding z-score was 0.419. In the case of CGTTACGGGTCACGAGGTTATAGCACGACGAGCG, the PBM binding z-score was -0.0926. Work on TTTCAAAGTTCAAAGGTAACGTAAGTATCCACAC yielded a PBM binding z-score of 2.71. With TCTGGCAGGCCAGAGGGTCACTCAAGAGGTACGG the PBM binding z-score was -0.89. TCATATAGGTAAAGGTGTAAGTCGAACGATATGA was tested, and the PBM binding z-score was -0.187. TTATATAGGTAAAGGTGAAAGTCGAACGATATGA was tested, and the PBM binding z-score was 0.294. GATACAGGGTCACGGCCAGAGTACGCGTATTGAT showed a PBM binding z-score of -0.171. GCTAGCAGGCAATTTGGGTCACTCAATGACGGGC was tested, and the PBM binding z-score was -0.943. CCTAGCCGGCCAGGGTCACTCAAGCATTTCGCTT gave a PBM binding z-score of -0.922. ACGGACAGGTGAGTGAAGGTAACTCAGCTGGACG showed a PBM binding z-score of -0.864. ATCTCTAGGTAACCAAGTTCAGTGGATGCCGAAC was tested, and the PBM binding z-score was 0.373. In the case of CCTAGCAGGCCAATCTGGGGCACTCAAGGCTTGA, the PBM binding z-score was -1.24. Sequence CGTCCAAGGACAAAGGTCAGTGAAGAGATGACGG has a PBM binding z-score of -0.0848. GATACAGGGTCAAGGCTAGAGTACGCGTATTGAT gave a PBM binding z-score of 0.158. With AATACAGGGTCTTCGTAGGCCAGAGTACGCACAG the PBM binding z-score was -0.311. Work on CCTACTGGGCCAAGGTCATGGATCAGTCAAAGCA yielded a PBM binding z-score of -0.724. GGAACGCGGGCAAAGTTGATAGCATCTGTCGACG showed a PBM binding z-score of -0.943. For ACTATTAGTTGAGACGATGGCAACCGATAGGTTG, the PBM binding z-score was 0.0838. Work on CAGCCTATGTCAGGGCCAGTATAGGAGGAACGTT yielded a PBM binding z-score of -0.259. CCGACTGGGGCTAGGTTACCATAACGCACAGCCA gave a PBM binding z-score of -0.938. In the case of CGAACTAGGTCATTGACAGGACTGTGAATAGTAA, the PBM binding z-score was 0.103. For CGAACGAGGGCCTGAGTTGATAGCAAATGCCGAT, the PBM binding z-score was -0.92. With GCTAGTAGGCCATTTGGGTCACTCAATGACGGGC the PBM binding z-score was -0.894. GCTGCTAGGTGAGGTTGGTCAGCTAACGGGTACG was tested, and the PBM binding z-score was -0.761. ATACCAGGGTGATCGTGAGGTCGTTGATACTAAC showed a PBM binding z-score of 0.0794. GCTAGCAGGCCATTTGGGTGACTCAATGACGGGC gave a PBM binding z-score of -1.19. GCTGCTAGGTCAGGTTGGTCAGCAAACGGGTACG showed a PBM binding z-score of -0.114.

These sequences were tested on PPARa:RXRa (NR concentration 270 nM, RXRa partner concentration 90 nM) in the same assay as above.
Summary of the method: as §1
CCTAGTTGGTCAGCAGGTCACACACCGGATATGA showed a PBM binding z-score of 2.85. Sequence AGTCAAAGTTCAGGAGGAGGTAACGTAAAGCACG has a PBM binding z-score of 3.67. Work on CCAGACAGGTGAGAAGTTAACTCAGCCTCGATTA yielded a PBM binding z-score of 0.706. With TCGAGTAGGTTAGTCGGGGCATTAAGCCAACATA the PBM binding z-score was 0.728. Work on CCTTCTGGGCCACGAAAGGTCATTGATTCAGTGA yielded a PBM binding z-score of 4.97. With TGTCAAAGTTCAAAGGTAACGTTAGTATCCACAC the PBM binding z-score was 5.88. For GCGAGTTGGTCAGTAAAAGGTCACACACCGGTCG, the PBM binding z-score was 4.36. ATATGTAGGTTAAGGGACATTCAGGTTGGTTCGC showed a PBM binding z-score of 3.79. With CCTATTAGTTGGCCATAAGGGCAACCGAAGCTCG the PBM binding z-score was 0.154. GCTGCTAGGTCAAATGATGGTCAGCTAAAGCTCG gave a PBM binding z-score of 3.87. With GCAGACAGGTGAAACGCAGGTCACTCAGGGTGGC the PBM binding z-score was 2.57. For TCTATTAGTTGATTAGGACAACCGAAACAGCGGA, the PBM binding z-score was 0.875. In the case of ACTATTAGTTGACTCAGGGCAACCGATACGACGC, the PBM binding z-score was 0.023. With ATCTCTACGTAAAGATAGTTCAGTGAATGCAAAT the PBM binding z-score was -0.229. For CGTTACGGGTCACGAGGTTATAGCACGACGAGCG, the PBM binding z-score was 6.15. TTTCAAAGTTCAAAGGTAACGTAAGTATCCACAC gave a PBM binding z-score of 5.69. Work on TCTGGCAGGCCAGAGGGTCACTCAAGAGGTACGG yielded a PBM binding z-score of 2.4. Work on TCATATAGGTAAAGGTGTAAGTCGAACGATATGA yielded a PBM binding z-score of 1.81. Work on TTATATAGGTAAAGGTGAAAGTCGAACGATATGA yielded a PBM binding z-score of 4.2. GATACAGGGTCACGGCCAGAGTACGCGTATTGAT was tested, and the PBM binding z-score was 6.26. For GCTAGCAGGCAATTTGGGTCACTCAATGACGGGC, the PBM binding z-score was 2.23. Work on CCTAGCCGGCCAGGGTCACTCAAGCATTTCGCTT yielded a PBM binding z-score of 2.97. In the case of ACGGACAGGTGAGTGAAGGTAACTCAGCTGGACG, the PBM binding z-score was 0.253. ATCTCTAGGTAACCAAGTTCAGTGGATGCCGAAC showed a PBM binding z-score of 0.94. For CCTAGCAGGCCAATCTGGGGCACTCAAGGCTTGA, the PBM binding z-score was 0.967. For CGTCCAAGGACAAAGGTCAGTGAAGAGATGACGG, the PBM binding z-score was 4.56. GATACAGGGTCAAGGCTAGAGTACGCGTATTGAT gave a PBM binding z-score of 5.61. Work on AATACAGGGTCTTCGTAGGCCAGAGTACGCACAG yielded a PBM binding z-score of 0.156. In the case of CCTACTGGGCCAAGGTCATGGATCAGTCAAAGCA, the PBM binding z-score was 4.32. With GGAACGCGGGCAAAGTTGATAGCATCTGTCGACG the PBM binding z-score was 1.67. ACTATTAGTTGAGACGATGGCAACCGATAGGTTG showed a PBM binding z-score of -0.263. Sequence CAGCCTATGTCAGGGCCAGTATAGGAGGAACGTT has a PBM binding z-score of -0.324. Sequence CCGACTGGGGCTAGGTTACCATAACGCACAGCCA has a PBM binding z-score of -0.107. CGAACTAGGTCATTGACAGGACTGTGAATAGTAA was tested, and the PBM binding z-score was 4.71. CGAACGAGGGCCTGAGTTGATAGCAAATGCCGAT was tested, and the PBM binding z-score was -0.663. Work on GCTAGTAGGCCATTTGGGTCACTCAATGACGGGC yielded a PBM binding z-score of 1.98. For GCTGCTAGGTGAGGTTGGTCAGCTAACGGGTACG, the PBM binding z-score was -0.326. In the case of ATACCAGGGTGATCGTGAGGTCGTTGATACTAAC, the PBM binding z-score was 1.82. GCTAGCAGGCCATTTGGGTGACTCAATGACGGGC gave a PBM binding z-score of 0.031. Sequence GCTGCTAGGTCAGGTTGGTCAGCAAACGGGTACG has a PBM binding z-score of 1.52.
